Sampled rows, rich in hits. Any-hit rate of the full collection: about 3.5%.
FBW7 activator: FBW7 E3 ligase activators, primary screen, biochemical, AlphaScreen, human; F-box/WD repeat-containing protein 7 (Homo sapiens), Q969H0; AlphaScreen FBW7–phospho-cyclin E peptide binding, activator screen; normalized activity (activation), % at 26.1 µM; hit rate 0.13% among 650,000; AID 1259310, 2017; in the data active = normalized activity above about 1.9%;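 note: purified mutant Fbw7 with reduced substrate affinity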
Target sequence (Q969H0 whole entry, looked up): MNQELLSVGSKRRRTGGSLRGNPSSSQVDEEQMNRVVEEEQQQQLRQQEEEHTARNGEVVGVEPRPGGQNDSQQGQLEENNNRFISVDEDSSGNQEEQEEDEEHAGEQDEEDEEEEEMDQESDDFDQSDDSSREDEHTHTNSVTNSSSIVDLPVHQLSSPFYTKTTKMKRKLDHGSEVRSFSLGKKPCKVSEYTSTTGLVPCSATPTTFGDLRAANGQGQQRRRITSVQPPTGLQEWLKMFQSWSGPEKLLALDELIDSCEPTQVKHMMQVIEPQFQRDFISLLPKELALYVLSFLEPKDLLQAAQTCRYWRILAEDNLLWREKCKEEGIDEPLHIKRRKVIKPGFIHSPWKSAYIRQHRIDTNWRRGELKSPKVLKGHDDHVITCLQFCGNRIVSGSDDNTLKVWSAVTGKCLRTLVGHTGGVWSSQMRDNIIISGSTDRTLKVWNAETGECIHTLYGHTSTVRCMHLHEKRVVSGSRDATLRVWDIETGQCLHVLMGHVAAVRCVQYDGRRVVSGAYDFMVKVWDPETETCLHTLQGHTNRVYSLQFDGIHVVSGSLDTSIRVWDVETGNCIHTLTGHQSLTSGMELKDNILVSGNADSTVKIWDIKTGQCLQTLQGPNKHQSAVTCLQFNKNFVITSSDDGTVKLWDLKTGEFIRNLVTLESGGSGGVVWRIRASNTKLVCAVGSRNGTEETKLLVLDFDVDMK
GPR151 activ: activators of human GPR151, primary screen, cell-based, PathHunter beta-arrestin, luminescence; G-protein coupled receptor 151 (Homo sapiens), Q8TDV0; PathHunter beta-arrestin GPR151 cells; activation, % at 11.2 µM; hit rate 1% among 650,000; in the data active = activation above about 4.9%;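 note: 0% = median of compound wells and 100% = cells with positive control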
MITF primary: MITF inhibitors, primary screen, biochemical, AlphaScreen, human; AlphaScreen MITF homodimerization, bead proximity signal; hit rate 0.91% among 650,000; inhibition, % at 2.6 µM; in the data active = inhibition above about 50%;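 note: 0% = vehicle wells with protein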
TEAD-YAP block: TEAD-YAP interaction inhibition, primary screen, TEAD-YAP interaction inhibitor project, luminescence, HEK-TIYL cells; TEAD-Gal4/YAP UAS-luciferase luminescence; inhibition, % at 9.12 µM; hit rate 1.4% among 640,000; AID 1259422, 2018; in the data active = inhibition above about 32%;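 note: 0% = median of test compound wells and 100% = reference inhibitor wells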
MITF confirm: MITF inhibitors, retest of hits, confirmation, biochemical, AlphaScreen, triplicate; shares compounds with MITF primary; AlphaScreen MITF homodimerization, biotin/His-MITF beads; inhibition, % at 2.6 µM; hit rate 16% among 4,700; AID 1259372, 2018;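 active = inhibition above a cutoff derived from the DMSO control wells, cut at about 28% in these data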;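 note: 0% = MITF dimer wells with DMSO only; inhibitors lower the bead chemiluminescence by keeping MITF from dimerizing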
AlphaScreen intf2: AlphaScreen optical interference compounds, counter-screen for MITF inhibitor project, biochemical, triplicate; shares compounds with MITF primary; LysRS AlphaScreen counterscreen, signal interference; inhibition, % at 2.6 µM; hit rate 7.6% among 4,700;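 active = inhibition above a cutoff derived from the DMSO control wells, cut at about 30% in these data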
* marks the source's active call; other numbers are inactive results; nt = no result given.

SMILES | FBW7 activator | GPR151 activ | MITF primary | TEAD-YAP block | MITF confirm | AlphaScreen intf2
COc1ccc(/C=C2/C(=O)NC(=O)N(c3ccc(Cl)c(Cl)c3)C2=O)cc1C(=O)O | 0.1 | 0.7 | -5.3 | -9.0 | nt | nt
C1COCCOCCOCCOCCO1.C1COCCOCCOCCOCCO1.[Cl-].[Cs+].[O]=[Cr](=[O])=[O] | 0.1 | 2.0 | 57.3* | -3.1 | 19.4 | 7.3
CC(C)N1CCN(Cc2ccco2)CC1 | 0.0 | 1.1 | 61.6* | -2.0 | 6.6 | -2.9
CC1(C)CC2CC(C)(CN2CCC#N)C1 (stereo unspecified) | -0.1 | 0.4 | 52.8* | 2.3 | -12.3 | -9.1
CC12NCCN1C(=O)OC21CCCCC1 (stereo unspecified) | 0.2 | -2.5 | 36.0 | 5.7 | nt | nt
COc1cccc(CN2CCN(Cc3ccc(Cl)cc3)CC2)c1 | 0.0 | 3.5 | 79.2* | -19.2 | 17.3 | 17.1
CC(C)N1CCN(C2CC3CCC2C3)CC1 (stereo unspecified) | -0.1 | -0.6 | 60.5* | 3.7 | -11.9 | 2.3
COc1ccc(CN2CCN(C)C(CCO)C2)cc1 (stereo unspecified) | 0.2 | -1.8 | 18.9 | 6.1 | nt | nt
COCCOC(=O)C1=C(C)OC(N)=C(C(=O)OC)C12C(=O)N(C)c1ccccc12 (stereo unspecified) | 0.0 | 0.0 | 4.1 | 2.1 | nt | nt
O=[N+]([O-])c1ccccc1CN1CCN(Cc2ccc(F)cc2)CC1 | -0.1 | 0.3 | 67.9* | -23.2 | 15.9 | 17.8
O=c1c2cc(Br)ccc2[nH]c(=S)n1-c1ccc(F)cc1 | 0.2 | -1.0 | 4.7 | 6.2 | nt | nt
O=C(CNC(=S)N(Cc1ccccc1)Cc1ccccc1F)N1CCC2(CC1)OCCO2 | 0.0 | -0.5 | 3.7 | 2.5 | nt | nt
OCCN1CCN(Cc2ccc(Cl)c(Cl)c2)CC1 | 0.0 | 2.3 | 82.8* | 5.3 | 5.8 | 0.7
O=c1cccc2n1CC1CC2CN(C(=S)Nc2ccccc2)C1 (stereo unspecified) | 0.7 | -1.7 | 4.4 | 9.8 | nt | nt
CC1CCCC(N2CCN(C(=O)COc3ccccc3)CC2)C1 (stereo unspecified) | -0.1 | 0.2 | 25.1 | 3.1 | nt | nt
CCN(CC)S(=O)(=O)c1ccc(NC(=O)CCc2nc(C3=CCN(C)CC3)no2)cc1 | -0.1 | -1.6 | 82.8* | 12.0 | 94.1* | 65.8*
CC(=O)c1ccc(N2CCN(Cc3ccc(F)c(F)c3)CC2)cc1 | 0.0 | 2.5 | 44.8 | -8.1 | nt | nt
CCC(CC)N1CCN(Cc2ccc(OC)c(OC)c2)CC1 | -0.3 | 0.8 | 69.0* | -0.3 | 11.6 | -1.3
O=[N+]([O-])c1ccccc1CN1CCN(c2ccc(F)cc2)CC1 | -0.2 | -0.2 | 54.4* | 5.0 | -2.0 | -0.7
COc1cc(C=C(C#N)C#N)cc(O)c1O | -0.2 | -0.9 | 7.6 | 1.2 | nt | nt
COc1cccc(CN2CCN(Cc3ccc(F)cc3)CC2)c1 | -0.2 | -1.1 | 72.1* | -18.4 | 9.8 | 13.8
COC(=O)c1ccc(C2C(C#N)=C(N)Oc3c2c(=O)oc2ccccc32)cc1 (stereo unspecified) | -0.1 | 0.0 | -13.7 | 2.4 | nt | nt
O=C(CC1Oc2ccccc2NC1=O)Nc1ccc(Cl)cc1C(=O)c1ccccc1 (stereo unspecified) | 0.0 | 0.9 | 12.4 | -6.7 | nt | nt
COc1cccc(CN2CCN(C(C)C)CC2)c1 | -0.1 | 0.9 | 46.2 | 4.2 | nt | nt
COc1ccc(CCNCc2cccnc2)cc1OC | 0.0 | -0.9 | 69.8* | -4.5 | -12.8 | 2.7
SMILES | FBW7 activator | GPR151 activ | MITF primary | TEAD-YAP block | MITF confirm | AlphaScreen intf2
CC(=O)c1ccc(N2CCN(Cc3cc(F)ccc3F)CC2)cc1 | 0.0 | -0.6 | 60.6* | 2.1 | 0.4 | 3.1
CSc1ccc(CN2CCN(Cc3ccccc3)CC2)cc1 | -0.6 | 1.4 | 53.8* | 5.0 | 8.3 | 2.0
O=C1C(Cl)=C(Cl)C(=O)N1c1cccc(Cl)c1 | -0.3 | 1.7 | 17.1 | -4.5 | nt | nt
CCc1ccc(CN2CCN(Cc3cccc(Cl)c3)CC2)cc1 | 0.1 | 1.5 | 63.6* | 4.0 | -5.4 | -2.9
Fc1cccc(CN2CCN(Cc3ccc(Cl)cc3)CC2)c1 | -0.1 | -0.4 | 70.0* | 2.5 | 6.7 | 7.5
Oc1cccc(CN2CCN(c3cccc(Cl)c3)CC2)c1 | -0.2 | -0.7 | -2.7 | 0.8 | nt | nt
Clc1ccc(CN2CCN(Cc3cccc(Cl)c3)CC2)cc1 | -0.2 | -0.1 | 71.1* | -2.1 | 17.0 | 16.9
COc1cccc(CN2CCN(C(=O)COc3ccccc3)CC2)c1 | 0.0 | -0.6 | 28.9 | 5.5 | nt | nt
COc1cccc(CN2CCN(Cc3cccc(C)c3)CC2)c1 | -0.2 | 0.2 | 74.4* | -4.9 | 3.4 | 1.2
